From PubChem
The list is not random: actives were taken first. Their share in the collection is about 10%.
NIH3T3 tox – kills NIH 3T3 cells; NIH 3T3 viability, CellTiter-Glo ATP luminescence, 48-72 h; Potency, µM (doses to about 96.7 µM), inactives show at the top dose activity change, negative = cytotoxicity, most hits filed as inhibitors; actives 4.3% (n = 94,000); AID 1345082; note: % is set by controls: 0 for no effect and ±100 for the full control effect; nearly all actives have a fitted effect of over 55% in size
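Cells were seeded at 400 per well, treated with pin-transferred compound, and kept 48 or 72 hr at 37 °C before CellTiter-Glo addition and luminescence imaging of cellular ATP.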
hNpr1 antagonist – blocks ANP-stimulated signaling of human Npr1 receptor | P16066 | HEK293 hNpr1 GloSensor cGMP, ANP-stimulated luminescence | Potency, µM (top dose mostly 46.3 µM), for the others: top-dose activity change, negative = inhibition, most hits filed as inhibitors | actives 1.6% (n = 76,000) | AID 1347048; calls by dose curve; note: % is set by controls: 0 for no effect and ±100 for the full control effect; nearly all actives have a fitted effect of over 60% in size
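HEK293 cells stably expressing human Npr1 and cGMP GloSensor pGS-40F, loaded 2 h with 2% GloSensor reagent, given compound 30 min at room temperature. Luminescence read before and 20 min after 0.1 nM hNppA.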
HEK cytotox – HEK 293 cell cytotoxicity; HEK 293 viability, ATP luminescence (CellTiter-Glo), 48-72 h; Potency, µM (doses to about 115 µM), inactives show top-dose activity change, negative = cytotoxicity, usual class: inhibitors; actives 6.6% (n = 94,000); note: % is set by controls: 0 for no effect and ±100 for the full control effect; nearly all actives have a fitted effect of over 60% in size
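HEK 293 cells seeded at 250 cells/well were exposed to compound for 48 or 72 hr at 37 degree Celsius. Viability taken as ATP content by CellTiter-Glo luminescence.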
GPT2 inh – blocks human glutamate pyruvate transaminase 2. AID 1671188. Recombinant GPT2, coupled pyruvate oxidase/HRP Amplex Red fluorescence. Potency, µM (titrated, usually from 57.7 µM), for inactives: at the highest dose activity change, negative = inhibition, actives largely listed as inhibitors. actives 0.25% (n = 100,000). Q8TD30; note: % is set by controls: 0 for no effect and ±100 for the full control effect; nearly all actives have a fitted effect of over 60% in size
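Recombinant GPT2 (10ng/uL) with 250uM a-KG and 2mM L-alanine, 30 min at room temperature, in HEPES pH 7.5 buffer. Pyruvate detected by pyruvate oxidase/HRP/Amplex Red fluorescence after 30 min in the dark; AOA (50uM) as positive control.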
FLuc inh – inhibitors of firefly (Photinus pyralis) luciferase. actives 2.5% (n = 76,000). P08659. AID 1347043. Potency, µM (top dose mostly 115 µM), hits mostly inhibitors. purified P. pyralis luciferase, luminescence, biochemical; note: % is set by controls: 0 for no effect and ±100 for the full control effect; nearly all actives have a fitted effect of over 65% in size
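Luminescence read by CCD imager after adding enzyme (10nM final) to wells holding compound, titrated in qHTS. Substrates 10uM each D-luciferin and ATP; buffer 50mM Tris acetate pH 7.5, 10mM Mg acetate, Tween-20, BSA.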
NPR1 antag cnf – hNpr1 antagonism, confirmation assay | shares compounds with hNpr1 antagonist | HEK293 hNpr1 cGMP GloSensor luminescence, ANP-stimulated | Potency, µM (series often up to 57.6 µM), without a hit: top-dose activity change, negative = inhibition, most hits filed as inhibitors | actives 76% (n = 1,400); calls by dose curve; note: nearly all actives have a fitted effect of over 70% in size
Npr2 selectivity – hNpr2 antagonism, selectivity versus Npr1; shares compounds with hNpr1 antagonist; HEK293 hNpr2 GloSensor cGMP luminescence, CNP-stimulated; AID 1347046; Potency, µM (titrated, usually from 57.6 µM), without a hit: top-dose activity change, negative = inhibition, hits mostly inhibitors; actives 67% (n = 1,400); calls by dose curve; note: nearly all actives have a fitted effect of over 70% in size
Target sequence (P20594 whole entry, looked up): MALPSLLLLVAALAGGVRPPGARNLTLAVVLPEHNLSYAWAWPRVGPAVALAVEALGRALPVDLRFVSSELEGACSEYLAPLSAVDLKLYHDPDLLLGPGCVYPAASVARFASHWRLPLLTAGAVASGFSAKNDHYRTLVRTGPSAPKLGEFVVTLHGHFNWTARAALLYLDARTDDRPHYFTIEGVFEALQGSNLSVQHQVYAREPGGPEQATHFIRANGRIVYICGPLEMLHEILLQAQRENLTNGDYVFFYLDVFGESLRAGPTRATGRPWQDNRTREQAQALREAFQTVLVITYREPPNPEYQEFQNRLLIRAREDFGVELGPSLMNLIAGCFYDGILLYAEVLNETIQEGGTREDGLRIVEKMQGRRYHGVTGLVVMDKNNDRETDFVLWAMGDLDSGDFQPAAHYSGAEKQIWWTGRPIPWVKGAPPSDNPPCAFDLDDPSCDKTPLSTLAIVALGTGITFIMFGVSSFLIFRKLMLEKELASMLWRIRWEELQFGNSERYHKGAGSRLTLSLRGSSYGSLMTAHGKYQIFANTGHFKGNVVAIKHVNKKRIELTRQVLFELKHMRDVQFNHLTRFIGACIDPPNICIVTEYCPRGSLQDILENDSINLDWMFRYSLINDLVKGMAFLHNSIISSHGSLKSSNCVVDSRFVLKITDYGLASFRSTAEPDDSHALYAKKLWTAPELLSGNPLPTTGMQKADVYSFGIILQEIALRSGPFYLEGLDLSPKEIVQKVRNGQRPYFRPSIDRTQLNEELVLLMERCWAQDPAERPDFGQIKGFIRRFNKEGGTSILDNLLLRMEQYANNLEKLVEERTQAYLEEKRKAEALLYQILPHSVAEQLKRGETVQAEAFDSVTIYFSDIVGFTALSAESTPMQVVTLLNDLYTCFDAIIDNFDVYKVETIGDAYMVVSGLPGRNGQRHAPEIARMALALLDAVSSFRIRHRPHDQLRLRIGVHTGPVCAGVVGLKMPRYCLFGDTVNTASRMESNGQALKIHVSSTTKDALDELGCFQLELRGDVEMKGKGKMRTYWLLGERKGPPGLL
FLuc inh counter – inhibits firefly luciferase, false Npr1 antagonist flag | shares compounds with hNpr1 antagonist | purified FLuc enzyme, luminescence, Km substrate | Potency, µM (titrated, usually from 57.6 µM), without a hit: at the top dose activity change, negative = inhibition, usual class: inhibitors | actives 0.7% (n = 1,400); note: series mostly up to about 58 µM; 0% is about no effect
GloSensor cGMP – counter-screen for Npr1 antagonists: GloSensor control cell line | HEK293 GloSensor cGMP, SNP-stimulated, luminescence | shares compounds with hNpr1 antagonist | Potency, µM (highest dose often 57.6 µM), for inactives: top-dose activity change, negative = inhibition, usual class: inhibitors | AID 1347051 | actives 69% (n = 1,400); calls by dose curve; note: % is set by controls: 0 for no effect and ±100 for the full control effect; nearly all actives have a fitted effect of over 70% in size
* marks the source's active call; other numbers are inactive results; i = inactive; u = inconclusive; x = no result given; ! = not confirmed by another sample; [ ] = dose if it differs, or a comment. Unless noted, calls come from the whole dose curve; as a rule, active = well fitted curve in the direction sought with a large enough effect; inconclusive = small, poorly fitted or top-dose-only effect, or another doubt; inactive = no such curve, though single readings can be large; an effect the other way counts as inactive or inconclusive. Potency is the fitted concentration of half-maximal effect.

SMILES	NIH3T3 tox	hNpr1 antagonist	HEK cytotox	GPT2 inh	FLuc inh	NPR1 antag cnf	Npr2 selectivity	FLuc inh counter	GloSensor cGMP
O=C(c1ccc2oc(-c3ccncc3Cl)nc2c1)N1CCOCC1	-30%[138 µM]	x	-24%[172 µM]	i	x	x	x	x	x
CN(Cc1ccc(F)cc1)C(=O)Cc1ccccn1	1%[138 µM]	10%[70.6 µM]	-4%[172 µM]	i	i	x	x	x	x
CC1(c2ccccc2)N(Cc2cccnc2)C(=O)OC12CCN(Cc1ccccc1O)CC2 (centres undefined)	-24%	-22%	u	-9%	i	x	x	x	x
O=C(c1ccc(Cl)cc1)N1CCC(n2cc(-c3nc(-c4ccccc4)no3)nn2)CC1	u	16µM*	u	4%	i	22µM*	22µM*	-19%	22µM*
N#Cc1cccc(C(=O)N2CCC3(CC2)NC(=O)N(Cc2ccc(Cl)cc2)C3=O)c1	u	u	u	i	i	x	x	x	x
O=C(CC1CCCCN(Cc2ccccc2)C1=O)N1CCN(c2ccc(F)cc2)CC1 (centres undefined)	-27%	11µM*	u	i	i	24µM*	22µM*	1%	22µM*
O=C(NC1CCN(Cc2ccccc2)CC1)c1cc2n(n1)CC(c1ccc3c(c1)OCO3)OC2 (centres undefined)	u	13µM*	u	i	i	22µM*	22µM*	-1%	17µM*
O=C(COc1ccc(F)cc1)Nc1cnc(-c2ccccc2)nc1	-1%	-1%	16%	-9%	i	x	x	x	x
O=C(NCC1CC1)c1nc2c(o1)CCN(Cc1ccc(F)cc1F)CC2	u	25µM*	u	-1%[88.5 µM]	i	22µM*	22µM*	-1%[86.2 µM]	20µM*
COCC(=O)N[C@H]1CC[C@]2(C)CC[C@@H]([C@H](C)C(=O)NCc3cccs3)[C@H](O)[C@H]2[C@@H]1C	-6%	2%	-3%	-1%	i	x	x	x	x
Cc1ncsc1C(=O)N1CCNc2cnc(Nc3cccc(F)c3)nc2C1	u	14µM*	u	i	i	13µM*	18µM*	-1%[86.2 µM]	11µM*
Cc1cc(CNC(=O)c2ccc(S(N)(=O)=O)cc2)c2[nH]c(C)c(C)c2c1	-15%	0%	-1%	-24%	i	x	x	x	x
COc1ccccc1-c1ccc(C(=O)N2CCC(NC(=O)C3CCCC3)CC2)cc1	u	x	u	i	x	x	x	x	x
CC(C)(C)CN[C@@H]1CO[C@H](CNS(=O)(=O)c2ccccc2)[C@H]1O	i	-2%[70.6 µM]	4%[172 µM]	4%[88.5 µM]	i	x	x	x	x
O=C(CCC1CCCN(S(=O)(=O)c2ccccc2)C1)N1CCN(c2ccccn2)CC1 (centres undefined)	u	u	45µM*	i	i	u	u	3%	u
COc1ccc(CN2CCn3c(nn(-c4ccc([N+](=O)[O-])cc4)c3=O)C2)cc1	u	11µM*	u	-2%	i	22µM*	22µM*	-6%[86.2 µM]	22µM*
COCCCNC(=O)c1csc(N2CCN(c3ccccc3)CC2)n1	-7%	2%	u	i	i	x	x	x	x
O=C(NCCc1ccc(Cl)cc1)c1ccc2nc(-c3cccnc3Cl)oc2c1	u	x	u	i	x	x	x	x	x
O=C(c1ccc(F)c(Cl)c1)N1CCC(Cc2nc(-c3cnccn3)no2)CC1	32µM*	u	u	i	i	22µM*	u	0%	19µM*
COc1ccc(C(=O)N2CCC3(CC2)CC(c2cccc(C(F)(F)F)c2)=NO3)cc1	22µM*!	11µM*	35µM*!	3%	i	24µM*	27µM*	3%[6.39 µM]	u
CC(C(=O)N1Cc2c(C(=O)NC3CC3)nn(C)c2C1)c1ccccc1 (centres undefined)	i	x	i	i	x	x	x	x	x
COC1C(=O)N(c2cccc(F)c2)C12CCN(S(=O)(=O)c1ccc(C#N)cc1)CC2 (centres undefined)	1%	-4%	-20%	0%	i	x	x	x	x
O=C(c1cccc(Cl)c1)N1CCN(C(=O)c2nnn3c2COC(c2ccc(F)cc2)C3)CC1 (centres undefined)	u	13µM*	u	1%	i	24µM*	24µM*	0%	24µM*
O=C(c1ccc2c(c1)OCO2)N1CCC2(CC1)N=C(c1ccc(Br)cc1)NO2	u	13µM*	u	-15%	i	22µM*	19µM*	-2%	17µM*
O=C(c1ccccc1F)N1CCC2(CC1)CC(N(Cc1ccccc1)C1CC1)CCO2 (centres undefined)	u	-17%	u	i	i	x	x	x	x
N#Cc1cccc(CN2CCc3nc(C(=O)NCCOc4ccccc4)oc3CC2)c1	u	u	u	-4%[88.5 µM]	i	x	x	x	x
O=C(NC1CCCCCC1)c1csc(N2CCN(c3ccccc3)CC2)n1	u	u	u	i	i	24µM*	u	-15%	u
COc1cc(Cl)ccc1C(=O)N1CCN(c2cc(-c3cccs3)[nH]n2)CC1	u	11µM*	25µM*	i	i	19µM*	19µM*	2%	17µM*
O=C(Nc1ccc2c(c1)OCCO2)N1CCC(CCc2nc(C3CCOCC3)no2)CC1	u	x	u	i	x	x	x	x	x
